# Values joined by “and” are separate entries in the source; they are usually repeats but may differ in a detail not shown here. Equal values may be shown once. Results filed as inconclusive are left out. Entries that show only a call come without a potency. Active and inactive are the calls of the source. Unless noted, calls follow the shape of the dose curve; as a rule, active = well fitted curve in the direction sought with a large enough effect in the repeat runs; inconclusive = weak or mixed curves; inactive = no such curve, though single readings can be large; an effect the other way counts as inactive or inconclusive. Non-standard residues stand in square brackets, D forms with d. Residues, ends and D or L forms follow the SMILES beside them. Orn = NCCC[C@H](N)C(=O)O
# Assays:
# [1] = qHTS assay for identifying genotoxic compounds that show differential cytotoxicity against isogenic chicken DT40 cell lines with known DNA damage response pathways - wild type cell line (AID 743012); also: nearly all actives have a fitted effect of over 60% in size; also: potency is read from the fitted curve at half-maximal effect
# In short: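 Viability of DNA repair-proficient chicken DT40 cells was assessed by CellTiter-Glo luminescence following 40 h compound exposure at 37 C/5% CO2.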
# [2] = qHTS assay for identifying genotoxic compounds that show differential cytotoxicity against isogenic chicken DT40 cell lines with known DNA damage response pathways - Rev3 mutant cell line (AID 743014); also: nearly all actives have a fitted effect of over 55% in size; also: potency is read from the fitted curve at half-maximal effect
# [3] = qHTS assay for identifying genotoxic compounds that show differential cytotoxicity against isogenic chicken DT40 cell lines with known DNA damage response pathways - Rad54/Ku70 mutant cell line (AID 743015); also: nearly all actives have a fitted effect of over 60% in size; also: potency is read from the fitted curve at half-maximal effect
# [4] = qHTS assay to identify small molecule antagonists of the androgen receptor (AR) signaling pathway - cell viability counter screen (AID 743033; also: nearly all actives have a fitted effect of over 45% in size; also: potency is read from the fitted curve at half-maximal effect)
# [5] = molecular target: Androgen receptor (Homo sapiens) (UniProt P10275); experiment: qHTS assay to identify small molecule antagonists of the androgen receptor (AR) signaling pathway (AID 743035; active = well fitted inhibition curve with a large enough effect in the signal ratio in the repeat runs, not every such curve was filed as active; the % refers to the signal ratio; also: potency is read from the fitted curve at half-maximal effect)
# Sequence of Androgen receptor (Homo sapiens) (P10275 whole entry, looked up): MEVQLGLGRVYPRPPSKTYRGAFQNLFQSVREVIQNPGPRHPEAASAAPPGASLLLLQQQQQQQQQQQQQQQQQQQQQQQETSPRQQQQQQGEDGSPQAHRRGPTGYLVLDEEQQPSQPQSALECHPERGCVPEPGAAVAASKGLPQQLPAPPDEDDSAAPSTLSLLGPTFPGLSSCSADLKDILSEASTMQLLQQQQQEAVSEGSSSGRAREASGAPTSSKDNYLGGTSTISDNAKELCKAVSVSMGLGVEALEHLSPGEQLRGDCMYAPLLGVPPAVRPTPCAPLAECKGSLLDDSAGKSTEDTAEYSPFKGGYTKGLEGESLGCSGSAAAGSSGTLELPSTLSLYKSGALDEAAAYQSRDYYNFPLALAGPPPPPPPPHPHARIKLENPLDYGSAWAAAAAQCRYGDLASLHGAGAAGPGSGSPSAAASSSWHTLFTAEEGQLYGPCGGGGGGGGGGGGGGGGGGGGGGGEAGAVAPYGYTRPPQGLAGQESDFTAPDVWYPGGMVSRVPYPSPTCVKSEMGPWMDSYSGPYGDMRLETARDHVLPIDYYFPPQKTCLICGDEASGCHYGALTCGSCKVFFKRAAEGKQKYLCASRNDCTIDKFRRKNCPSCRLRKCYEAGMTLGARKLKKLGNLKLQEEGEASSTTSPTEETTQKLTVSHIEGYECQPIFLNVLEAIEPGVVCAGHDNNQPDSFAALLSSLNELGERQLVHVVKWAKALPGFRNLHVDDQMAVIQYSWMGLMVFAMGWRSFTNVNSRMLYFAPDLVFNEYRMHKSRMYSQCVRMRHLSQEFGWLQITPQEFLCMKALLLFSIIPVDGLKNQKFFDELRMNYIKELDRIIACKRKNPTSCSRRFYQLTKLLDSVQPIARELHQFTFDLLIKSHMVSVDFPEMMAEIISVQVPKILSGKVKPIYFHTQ
# In short: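 Reporter HEK293 cells were exposed to compounds and R1881 overnight (16 h, 37C); beta-lactamase activity was then quantified by FRET fluorescence.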
# [6] = molecular target: Androgen receptor (Homo sapiens) (UniProt P10275); experiment: qHTS assay to identify small molecule agonists of the androgen receptor (AR) signaling pathway (AID 743036; active = well fitted activation curve with a large enough effect in the signal ratio in the repeat runs, with a control signal flat, not every such curve was filed as active; the % refers to the signal ratio)
# In short: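 Quantitative HTS of the Tox21 10K library in HEK293 cells bearing a stably integrated UAS-controlled beta-lactamase reporter. Compound exposure lasted 16 h at 37C. Reporter activity was detected by FRET substrate fluorescence after 2 h at room temperature.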
# [7] = molecular target: Androgen receptor (Homo sapiens) (UniProt P10275); experiment: qHTS assay to identify small molecule agonists of the androgen receptor (AR) signaling pathway using the MDA cell line (AID 743040; also: nearly all actives have a fitted effect of over 20% in size)
# In short: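 Stable MMTV-luciferase reporter in MDA-kb2 cells; note the promoter carries GR as well as AR response elements. 16 h compound treatment, 37C, 0% CO2; ONE-Glo luminescence endpoint.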
# [8] = molecular target: Androgen receptor (Homo sapiens) (UniProt P10275); experiment: qHTS assay to identify small molecule antagonists of the androgen receptor (AR) signaling pathway using the MDA cell line (AID 743042; also: nearly all actives have a fitted effect of over 55% in size; also: potency is read from the fitted curve at half-maximal effect)
# In short: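 Antagonist mode: compounds plus R1881 agonist added to MDA-kb2 AR-luc cells, incubated 16 h at 37C. Luciferase reporter luminescence quantified, with multiplexed CellTiter-Fluor readout for cell viability.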
# [9] = qHTS assay to identify small molecule antagonists of the thyroid receptor (TR) signaling pathway - cell viability counter screen (AID 743064); also: nearly all actives have a fitted effect of over 50% in size; also: potency is read from the fitted curve at half-maximal effect
# In short: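 Rat GH3 pituitary tumor cells stably expressing two TR response elements driving luciferase were plated, rested 4 h, then dosed with library compounds and T3 (1 nM final). After 23.5 h at 37 °C, CellTiter-Fluor was added for 30 min and fluorescence recorded.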
# [10] = qHTS assay to identify small molecule antagonists of the thyroid receptor (TR) signaling pathway (AID 743065); also: nearly all actives have a fitted effect of over 55% in size; also: potency is read from the fitted curve at half-maximal effect
# In short: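 Antagonism measured as loss of luciferase signal in GH3 cells stably carrying a TRE-luciferase reporter, co-treated with compound and T3 (1 nM final) for 23.5 h at 37 C. Viability was read in the same well by CellTiter-Fluor.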
# [11] = molecular target: Estrogen receptor (Homo sapiens) (UniProt P03372); experiment: qHTS assay to identify small molecule agonists of the estrogen receptor alpha (ER-alpha) signaling pathway (AID 743075; calls by dose curve)
# Sequence of Estrogen receptor (Homo sapiens) (P03372 whole entry, looked up): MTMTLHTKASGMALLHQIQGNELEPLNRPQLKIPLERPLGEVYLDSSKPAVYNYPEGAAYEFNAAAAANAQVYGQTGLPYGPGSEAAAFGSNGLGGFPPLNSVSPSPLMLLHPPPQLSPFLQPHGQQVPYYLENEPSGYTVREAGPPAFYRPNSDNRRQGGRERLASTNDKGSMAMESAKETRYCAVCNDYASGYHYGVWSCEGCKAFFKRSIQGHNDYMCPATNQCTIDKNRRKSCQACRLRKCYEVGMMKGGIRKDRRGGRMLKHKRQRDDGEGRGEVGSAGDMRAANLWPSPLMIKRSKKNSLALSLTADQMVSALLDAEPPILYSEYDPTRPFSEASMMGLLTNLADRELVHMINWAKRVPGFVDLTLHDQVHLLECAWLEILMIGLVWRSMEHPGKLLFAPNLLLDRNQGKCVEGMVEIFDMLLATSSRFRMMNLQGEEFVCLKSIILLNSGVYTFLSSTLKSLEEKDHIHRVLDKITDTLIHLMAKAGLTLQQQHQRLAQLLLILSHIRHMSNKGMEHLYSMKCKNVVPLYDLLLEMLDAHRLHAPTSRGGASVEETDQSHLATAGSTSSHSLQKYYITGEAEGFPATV
# [12] = qHTS assay to identify small molecule antagonists of the estrogen receptor alpha (ER-alpha) signaling pathway using the BG1 cell line - cell viability counter screen (AID 743081);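 also: compound given together with 17beta-estradiol as the ER stimulus; nearly all actives have a fitted effect of over 45% in size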; also: potency is read from the fitted curve at half-maximal effect
# Aromatase (Homo sapiens) = Aromatase (Homo sapiens) (UniProt P11511); experiment: qHTS assay to identify aromatase inhibitors (AID 743083); also: nearly all actives have a fitted effect of over 55% in size; also: potency is read from the fitted curve at half-maximal effect
# Sequence of Aromatase (Homo sapiens) (P11511 whole entry, looked up): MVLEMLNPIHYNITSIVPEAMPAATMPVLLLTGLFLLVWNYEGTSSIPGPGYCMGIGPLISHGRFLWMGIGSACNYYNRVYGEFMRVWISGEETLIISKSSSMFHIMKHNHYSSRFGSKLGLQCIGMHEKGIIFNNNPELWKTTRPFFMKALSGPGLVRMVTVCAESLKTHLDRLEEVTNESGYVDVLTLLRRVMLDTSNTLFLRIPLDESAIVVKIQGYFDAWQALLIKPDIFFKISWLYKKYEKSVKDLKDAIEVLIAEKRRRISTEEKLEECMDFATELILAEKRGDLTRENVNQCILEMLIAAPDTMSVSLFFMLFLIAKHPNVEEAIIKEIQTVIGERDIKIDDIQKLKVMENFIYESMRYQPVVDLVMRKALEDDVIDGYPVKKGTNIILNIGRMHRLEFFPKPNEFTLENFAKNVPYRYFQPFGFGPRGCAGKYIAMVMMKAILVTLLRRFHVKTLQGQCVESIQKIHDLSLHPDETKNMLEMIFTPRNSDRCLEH
# [13] = qHTS assay to identify small molecule antagonists of the androgen receptor (AR) signaling pathway using the MDA cell line - cell viability counter screen (AID 743041; also: nearly all actives have a fitted effect of over 45% in size; also: potency is read from the fitted curve at half-maximal effect)
# In short: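 Using the breast carcinoma line MDA-kb2 AR-luc, test chemicals were co-incubated with R1881 for 16 h; CellTiter-Fluor reagent, added at 15.5 h, provided a fluorescence measure of live cells.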
# [14] = tested on: thyroid hormone receptor (rat, GH3 cells); experiment: qHTS assay to identify small molecule agonists of the thyroid receptor (TR) signaling pathway (AID 743066; calls by dose curve)
# [15] = qHTS assay to identify small molecule antagonists of the estrogen receptor alpha (ER-alpha) signaling pathway - cell viability counter screen (AID 743074; calls by dose curve; also: nearly all actives have a fitted effect of over 45% in size; also: potency is read from the fitted curve at half-maximal effect)
# [16] = molecular target: Estrogen receptor (Homo sapiens) (UniProt P03372); experiment: qHTS assay to identify small molecule antagonists of the estrogen receptor alpha (ER-alpha) signaling pathway (AID 743069; active = well fitted curve in the direction sought with a large enough effect in the signal ratio in the repeat runs, not every such curve was filed as active; the % refers to the signal ratio; also: potency is read from the fitted curve at half-maximal effect)
# In short: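 Fluorescence intensity from a beta-lactamase FRET substrate served as the read-out. Cells: HEK293 with stably integrated ER-alpha-UAS-bla reporter. Agonist 17beta-estradiol was co-added with compounds; incubation 18 hr at 37C, substrate 2 hr at room temperature.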
# [17] = molecular target: Estrogen receptor (Homo sapiens) (UniProt P03372); experiment: qHTS assay to identify small molecule agonists of the estrogen receptor alpha (ER-alpha) signaling pathway using the BG1 cell line (AID 743079); also: nearly all actives have a fitted effect of over 20% in size; also: potency is read from the fitted curve at half-maximal effect
# [18] = qHTS assay to identify small molecule antagonists of the glucocorticoid receptor (GR) signaling pathway - cell viability counter screen (AID 720693); also: nearly all actives have a fitted effect of over 55% in size
# [19] = qHTS assay to identify small molecule antagonists of the estrogen receptor alpha (ER-alpha) signaling pathway using the BG1 cell line (AID 743080; calls by dose curve;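 also: BG1 cells stimulated with 17beta-estradiol alongside compound; series mostly up to about 70 µM; nearly all actives have a fitted effect of over 25% in size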)
# In short: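 Quantitative HTS on the Tox21 10K library: BG1 cells with endogenous ER-alpha and ERE-luciferase reporter, 17beta-estradiol stimulation, 21.5 h compound exposure, luminescence endpoint with parallel fluorescence cytotoxicity counter-read.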
Structure (SMILES),Potency [1],Potency [2],Potency [3],Potency [4],Potency [5],Potency [6],Potency [7],Potency [8],Potency [9],Potency [10],Potency [11],Potency [12],Potency (Aromatase (Homo sapiens)),Potency [13],Potency [14],Potency [15],Potency [16],Potency [17],Potency [18],Potency [19]
CN[C@H]1CC[C@@H](c2ccc(Cl)c(Cl)c2)c2ccc(S(N)(=O)=O)cc21,13.7 µM (active),13.7 µM (active),13.7 µM (active),54.9 µM (active),43.6 µM (active),inactive,inactive,68.6 µM (active),8.63 µM (active),4.33 µM (active),inactive,inactive,48.6 µM (active),,,,,,,
CC/C(=C(/CC)c1ccc(OP(=O)(O)O)cc1)c1ccc(OP(=O)(O)O)cc1,inactive,inactive,inactive,inactive,,,,,,inactive,,inactive,inactive,inactive,inactive,,,,,
CO[C@H]1C[C@@H]2CC[C@@H](C)[C@@](O)(O2)C(=O)C(=O)N2CCCC[C@H]2C(=O)O[C@H]([C@H](C)C[C@@H]2CC[C@@H](O)[C@H](OC)C2)CC(=O)[C@H](C)C=C(C)[C@@H](O)[C@@H](OC)C(=O)[C@H](C)C[C@H](C)/C=C/C=CC=C1C,2.4 nM (active) and 3 nM (active),2.7 nM (active) and 2.4 nM (active),,inactive,10.7 µM (active) and 26.8 µM (active),,inactive,21.1 µM (active) and 23.7 µM (active),15 µM (active) and 9.44 µM (active),15 µM (active),inactive,23.7 µM (active) and 3.76 µM (active),2.11 µM (active),29.8 µM (active),,23.9 µM (active),,,,
NC(=O)[C@@H]1CCCN1C(=O)[C@H](Cc1cnc[nH]1)NC(=O)[C@@H]1CCC(=O)N1,inactive,inactive,inactive,inactive,,,,,inactive,inactive,inactive,inactive,inactive,inactive,inactive,inactive,inactive,inactive,,
Cc1ccc(Cl)c(N)c1Cl,61.1 µM (active),68.6 µM (active),inactive,inactive,,,,,inactive,inactive,,inactive,inactive,inactive,inactive,inactive,,,,
NC(=S)NS(=O)(=O)c1ccc(N)cc1,inactive,inactive,inactive,inactive,,,,,,,,,inactive,inactive,inactive,inactive,,,,
O=P(O)(O)OP(=O)(O)OP(=O)(O)O,,,,,inactive,,inactive,inactive,,,inactive,inactive,inactive,inactive,inactive,inactive,inactive,inactive,inactive,
C[S+](CC[C@H](N)C(=O)O)C[C@H]1O[C@@H](n2cnc3c(N)ncnc32)[C@H](O)[C@@H]1O (stereo not given in full),inactive,inactive,inactive,inactive,,,,,inactive,inactive,,inactive,inactive,inactive,inactive,inactive,,,,
CNCCC=C1c2ccccc2CCc2ccccc21,6.68 µM (active),11.9 µM (active),11.9 µM (active),,,,,,11.9 µM (active),10.6 µM (active),inactive,inactive,,,,,,inactive,,inactive
COc1ccc(/C=C/C(=O)O)cc1,inactive,inactive,inactive,inactive,inactive,inactive,inactive,inactive,inactive,inactive,inactive,inactive,inactive,inactive,inactive,inactive,inactive,inactive,,inactive
CC(C)(O/N=C(\C(=O)N[C@@H]1C(=O)N2C(C(=O)[O-])=C(C[n+]3ccccc3)CS[C@H]12)c1csc(N)n1)C(=O)O,inactive,inactive,inactive,inactive,,,,,inactive,,inactive,inactive,inactive,inactive,inactive,,inactive,inactive,,
O=C(Nc1ccccc1)c1cc(Cl)ccc1O,13.7 µM (active),9.69 µM (active),9.69 µM (active),11 µM (active),,,,,10.9 µM (active),5.45 µM (active),,,27.3 µM (active),,inactive,,,,,
CS(=O)(=O)c1ccc([C@@H](O)[C@@H](COC(=O)CN)NC(=O)C(Cl)Cl)cc1,5.96 µM (active),6.68 µM (active),,inactive,,,,,inactive,inactive,inactive,inactive,inactive,inactive,inactive,inactive,inactive,inactive,,inactive
CC(C)(COP(=O)(O)OP(=O)(O)OC[C@H]1O[C@@H](n2cnc3c(N)ncnc32)[C@H](O)[C@@H]1OP(=O)(O)O)C(O)C(=O)NCCC(=O)NCCS (stereo not given in full),inactive,inactive,,inactive,,,,,inactive,,inactive,inactive,inactive,inactive,inactive,inactive,inactive,26.6 µM (active),,inactive
C[Se]CC[C@H](N)C(=O)O,,,,,,,,,inactive,inactive,inactive,,inactive,inactive,inactive,inactive,inactive,inactive,inactive,
CC(C)C[C@@H]1NC(=O)[C@H](CCCN)NC(=O)[C@H](C(C)C)NC(=O)[C@@H]2CCCN2C(=O)[C@@H](Cc2ccccc2)NC(=O)[C@H](CC(C)C)NC(=O)[C@H](CCCN)NC(=O)[C@H](C(C)C)NC(=O)[C@@H]2CCCN2C(=O)[C@@H](Cc2ccccc2)NC1=O (cyclo(V[Orn]L[dF]PV[Orn]L[dF]P)),0.376 µM (active),0.075 µM (active),0.0944 µM (active),2.68 µM (active),,,,,2.11 µM (active),0.841 µM (active),inactive,,1.88 µM (active),1.97 µM (active),,10.7 µM (active),,,,
C=N[C@@H](C(=O)N[C@@H]1C(=O)N2[C@@H]1SC(C)(C)[C@@H]2C(=O)O)c1ccccc1,inactive,inactive,inactive,inactive,,,,,inactive,inactive,,inactive,inactive,inactive,inactive,inactive,,,,
O=C1c2ccccc2-c2n[nH]c3cccc1c23,9.44 µM (active),11.9 µM (active),9.44 µM (active),inactive,,,inactive,inactive,,11.9 µM (active),,,inactive,,inactive,inactive,,inactive,,
CCCCCCCCOC(=O)c1cc(O)c(O)c(O)c1,0.545 µM (active),1.37 µM (active),0.611 µM (active),,,,,,2.17 µM (active),1.93 µM (active),,,34.4 µM (active),48.6 µM (active),,,61.6 µM [cytotoxic] (active),,,
C=C1[C@@H]2CC[C@@H](C2)C1(C)C,inactive,inactive,inactive,inactive,,,,,inactive,inactive,inactive,inactive,inactive,,inactive,inactive,inactive,29.8 µM (active),,inactive
NCc1cccc(C2CCN(C(=O)c3ccc(C#Cc4ccccc4F)o3)CC2)c1,17.2 µM (active),30.6 µM (active),17.2 µM (active),21.9 µM (active),,,inactive,,7.7 µM (active),7.7 µM (active),inactive,,68.6 µM (active),,inactive,54.9 µM (active),,,,
COc1cc([C@@H]2c3cc4c(cc3[C@@H](O[C@@H]3O[C@@H]5CO[C@@H](C)O[C@H]5[C@H](O)[C@H]3O)[C@H]3COC(=O)[C@H]23)OCO4)cc(OC)c1O,531 nM (active) and 340 nM (active),473 nM (active) and 107 nM (active),53.1 nM (active) and 15.2 nM (active),,,,,,4.28 µM (active),9.44 µM (active) and 3.4 µM (active),,inactive,inactive,inactive,inactive,inactive,,,,
CCCCCCCCCCCCCCCC(=O)OC[C@H](COP(=O)([O-])OCC[N+](C)(C)C)OC(=O)CCCCCCCCCCCCCCC,inactive,inactive,inactive,inactive,inactive,inactive,inactive,inactive,inactive,inactive,inactive,inactive,inactive,inactive,inactive,inactive,inactive,inactive,,inactive

# From PubChem BioAssay (Tox21)
